Experimental data from the supplement of paper PMC6897291.

Legend:
U-2932 [1] = assay: growth inhibition by drug alone (1 - RLU/untreated control) (fraction); higher = stronger inhibition; conditions: 177Lu-lilotomab satetraxetan 0 ug/ml
Outline: (§1)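 A radiolabelled anti-CD37 antibody conjugate (~600 MBq/mg) was applied for 18 h at 0.5 µg/ml to RIVA and 1 µg/ml to U-2932 cells, with untreated cells run alongside. All cells were washed and seeded at 3,000 cells/well onto library-printed plates at 10/100 nM (RIVA) or 10/1,000 nM (U-2932). Growth inhibition was based on RealTime-Glo luminescence compared with untreated no-drug wells. Daily reads began on day 3 after 1 h at 37°C, with each value being 1 − RLU/mean of the 48 such wells on that plate.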

U-2932 [2] = assay: growth inhibition by drug plus 177Lu-lilotomab satetraxetan (1 - RLU/untreated control) (fraction); higher = stronger inhibition; conditions: 177Lu-lilotomab satetraxetan 1 ug/ml
Outline: as §1

RIVA [3] = assay: as above; conditions: 177Lu-lilotomab satetraxetan 0.5 ug/ml
Outline: as §1

RIVA [4] = assay: growth inhibition by drug alone (1 - RLU/untreated control) (fraction); higher = stronger inhibition; conditions: 177Lu-lilotomab satetraxetan 0 ug/ml
Outline: as §1

| SMILES | growth inhibition by drug alone (U-2932 [1]; 10 nM, time (day): 3) | growth inhibition by drug alone (U-2932 [1]; 10 nM, time (day): 4) | growth inhibition by drug alone (U-2932 [1]; 10 nM, time (day): 5) | growth inhibition by drug alone (U-2932 [1]; 10 nM, time (day): 6) | growth inhibition by drug alone (U-2932 [1]; 1000 nM, time (day): 3) | growth inhibition by drug alone (U-2932 [1]; 1000 nM, time (day): 4) | growth inhibition by drug alone (U-2932 [1]; 1000 nM, time (day): 5) | growth inhibition by drug alone (U-2932 [1]; 1000 nM, time (day): 6) | growth inhibition by drug plus 177Lu-lilotomab satetraxetan (U-2932 [2]; 10 nM, time (day): 3) | growth inhibition by drug plus 177Lu-lilotomab satetraxetan (U-2932 [2]; 10 nM, time (day): 4) | growth inhibition by drug plus 177Lu-lilotomab satetraxetan (U-2932 [2]; 10 nM, time (day): 5) | growth inhibition by drug plus 177Lu-lilotomab satetraxetan (U-2932 [2]; 10 nM, time (day): 6) | growth inhibition by drug plus 177Lu-lilotomab satetraxetan (U-2932 [2]; 1000 nM, time (day): 3) | growth inhibition by drug plus 177Lu-lilotomab satetraxetan (U-2932 [2]; 1000 nM, time (day): 4) | growth inhibition by drug plus 177Lu-lilotomab satetraxetan (U-2932 [2]; 1000 nM, time (day): 5) | growth inhibition by drug plus 177Lu-lilotomab satetraxetan (U-2932 [2]; 1000 nM, time (day): 6) | growth inhibition by drug plus 177Lu-lilotomab satetraxetan (RIVA [3]; 10 nM, time (day): 3) | growth inhibition by drug plus 177Lu-lilotomab satetraxetan (RIVA [3]; 10 nM, time (day): 4) | growth inhibition by drug plus 177Lu-lilotomab satetraxetan (RIVA [3]; 10 nM, time (day): 5) | growth inhibition by drug plus 177Lu-lilotomab satetraxetan (RIVA [3]; 10 nM, time (day): 6) | growth inhibition by drug plus 177Lu-lilotomab satetraxetan (RIVA [3]; 100 nM, time (day): 3) | growth inhibition by drug plus 177Lu-lilotomab satetraxetan (RIVA [3]; 100 nM, time (day): 4) | growth inhibition by drug plus 177Lu-lilotomab satetraxetan (RIVA [3]; 100 nM, time (day): 5) | growth inhibition by drug plus 177Lu-lilotomab satetraxetan (RIVA [3]; 100 nM, time (day): 6) | growth inhibition by drug alone (RIVA [4]; 10 nM, time (day): 3) | growth inhibition by drug alone (RIVA [4]; 10 nM, time (day): 4) | growth inhibition by drug alone (RIVA [4]; 10 nM, time (day): 5) | growth inhibition by drug alone (RIVA [4]; 10 nM, time (day): 6) | growth inhibition by drug alone (RIVA [4]; 100 nM, time (day): 3) | growth inhibition by drug alone (RIVA [4]; 100 nM, time (day): 4) | growth inhibition by drug alone (RIVA [4]; 100 nM, time (day): 5) | growth inhibition by drug alone (RIVA [4]; 100 nM, time (day): 6) |
| --- | --- | --- | --- | --- | --- | --- | --- | --- | --- | --- | --- | --- | --- | --- | --- | --- | --- | --- | --- | --- | --- | --- | --- | --- | --- | --- | --- | --- | --- | --- | --- | --- |
| Cc1cc(Nc2cc(N3CCN(C)CC3)nc(/C=C/c3ccccc3)n2)n[nH]1 | -0.0691 | -0.0558 | -0.0606 | -0.0133 | 0.102 | 0.0113 | 0.0189 | 0.221 | -0.149 | -0.0973 | -0.0755 | -0.0149 | 0.048 | 0.00467 | 0.0776 | 0.323 | 0.336 | 0.485 | 0.509 | 0.521 | 0.23 | 0.353 | 0.36 | 0.357 |  |  |  |  |  |  |  |  |
| CC(C)CC(=O)Nc1n[nH]c2c1CN(C(=O)C1CCN(C)CC1)C2(C)C | 0.109 | 0.0893 | 0.0354 | -0.0355 | 0.595 | 0.787 | 0.911 | 0.958 | 0.0658 | 0.101 | 0.0816 | 0.125 | 0.692 | 0.855 | 0.93 | 0.967 | 0.403 | 0.515 | 0.533 | 0.549 | 0.35 | 0.419 | 0.465 | 0.517 |  |  |  |  |  |  |  |  |
| CC(C)C[C@@H](C(=O)N[C@H](C(=O)OC1CCCC1)c1ccccc1)[C@H](O)C(=O)NO [Tosedostat (CHR2797)] | 0.0666 | 0.0228 | -0.0512 | -0.123 | -0.142 | -0.112 | -0.102 | -0.0781 | 0.00927 | 0.0682 | 0.108 | 0.162 | -0.0889 | -0.0223 | 0.0204 | 0.176 | 0.571 | 0.596 | 0.613 | 0.62 | 0.559 | 0.591 | 0.602 | 0.604 |  |  |  |  |  |  |  |  |
| COc1cc(Nc2ncc(F)c(Nc3ccc4c(n3)N(COP(=O)(O)O)C(=O)C(C)(C)O4)n2)cc(OC)c1OC | -0.000834 | -0.000602 | 0.00162 | 0.0946 | 0.00804 | -0.00449 | -0.047 | -0.0248 | 0.0179 | 0.0218 | 0.0539 | 0.209 | -0.0117 | 0.00967 | 0.0277 | 0.162 | 0.382 | 0.517 | 0.542 | 0.553 | 0.413 | 0.448 | 0.452 | 0.437 |  |  |  |  |  |  |  |  |
| O=C1c2ccccc2C(=O)c2c(NCCc3ccc(O)cc3)ccc(NCCc3ccc(O)cc3)c21 | -0.0815 | -0.112 | -0.157 | -0.425 | -0.127 | -0.129 | -0.138 | -0.403 | -0.127 | -0.0794 | -0.054 | -0.0701 | -0.11 | -0.0952 | -0.0582 | 0.044 | 0.317 | 0.429 | 0.456 | 0.479 | 0.329 | 0.437 | 0.433 | 0.44 |  |  |  |  |  |  |  |  |
| Cc1[nH]c2ccccc2c1CCNCc1ccc(/C=C/C(=O)NO)cc1 [Panobinostat] | 0.545 | 0.448 | 0.353 | 0.31 | 0.98 | 0.982 | 0.982 | 0.983 | 0.585 | 0.524 | 0.461 | 0.445 | 0.979 | 0.981 | 0.983 | 0.986 | 0.93 | 0.93 | 0.939 | 0.944 | 0.987 | 0.988 | 0.988 | 0.987 |  |  |  |  |  |  |  |  |
| CC(C)OC(=O)C1=CN(C(=O)c2ccc(F)c(F)c2)CC(C)(C)c2c1[nH]c1ccccc21 | 0.0404 | -0.0052 | -0.0866 | -0.191 | -0.0177 | -0.00403 | -0.0481 | -0.039 | 0.0558 | 0.102 | 0.14 | 0.204 | 0.038 | 0.085 | 0.0862 | 0.162 | 0.587 | 0.594 | 0.614 | 0.598 | 0.546 | 0.595 | 0.608 | 0.597 |  |  |  |  |  |  |  |  |
| COc1ncc(-c2ccc3nccc(-c4ccnnc4)c3c2)cc1NS(=O)(=O)c1ccc(F)cc1F | 0.726 | 0.786 | 0.81 | 0.821 | 0.87 | 0.935 | 0.961 | 0.972 | 0.744 | 0.769 | 0.769 | 0.768 | 0.908 | 0.958 | 0.976 | 0.982 | 0.897 | 0.937 | 0.952 | 0.961 | 0.937 | 0.963 | 0.97 | 0.975 | 0.856 | 0.892 | 0.918 | 0.933 | 0.898 | 0.925 | 0.943 | 0.953 |
| Cn1nnc2c(C(N)=O)ncn2c1=O [Temozolomide] | 0.0892 | 0.0648 | -0.0333 | -0.0967 | -0.0354 | 0.0378 | -0.0162 | -0.101 | 0.00136 | 0.0294 | 0.0193 | 0.0893 | -0.0214 | 0.119 | 0.126 | 0.194 | 0.398 | 0.513 | 0.538 | 0.549 | 0.493 | 0.527 | 0.53 | 0.509 |  |  |  |  |  |  |  |  |
| CC(C)C[C@H](NC(=O)[C@@H](O)[C@H](N)Cc1ccccc1)C(=O)O [Ubenimex (Bestatin)] | 0.0863 | 0.0556 | -0.0551 | -0.108 | -0.043 | -0.0237 | -0.0577 | -0.0906 | 0.0135 | 0.0451 | 0.0835 | 0.192 | -0.112 | -0.0121 | -0.00508 | 0.0506 | 0.428 | 0.535 | 0.552 | 0.573 | 0.504 | 0.54 | 0.554 | 0.541 |  |  |  |  |  |  |  |  |
